Source: the supplement of paper PMC9337992
± gives the standard deviation of the averaged measurements.

System: MDAMB436
Experiment: cell proliferation (confluence) relative to DMSO control; higher = less growth inhibition
Conditions: 5 uM; 6 d
Description: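 Epigenetic chemical probe screen: 15 TNBC cell lines, 500 cells per well in 384-well plates, treated with 5 uM of each of 36 SGC probes for 6 d. Confluency was imaged by IncuCyte ZOOM and normalised to DMSO control wells. Four replicate wells per compound.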

Structure (SMILES)	cell proliferation [%]
COc1cc(C(=O)N2CC[C@@H](O)[C@@H](N)C2)cc2nc(-c3cc4ccccc4n3CC3CC3)n(C)c12	76.4 ± 6.2
c1ccc([C@@H]2C[C@H]2NC2CCNCC2)cc1	93.8 ± 3.3
O=C(O)CNC(=O)c1c(O)c2ccccc2n(Cc2ccccc2)c1=O	96.4 ± 0.42
